# PubChem BioAssay AID1240 (Sanford-Burnham Center for Chemical Genomics, 2008)
# In all, about 50,000 compounds went through this assay and about 800 (1.6%) showed an effect of 50% or more. The list comes from a sample in which strong results are over-represented; it also holds similar structures and randomly drawn compounds.
# Molecular target: Bcl-2-like protein 10 (Homo sapiens) (UniProt Q9HD36)
# Assay: Phenotype converters, Bcl-B/TR3 peptide binding displacement, primary biochemical FP (AID 1240);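 further: 0% = Bcl-B with tracer peptide and DMSO and 100% = tracer peptide lacking Bcl-B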
# Details: GST-Bcl-B / FITC-TR3 peptide fluorescence polarization; stronger effect = higher value; compound at 3.75 mg/L
# Bcl-2-like protein 10 (Homo sapiens), sequence (Q9HD36 whole entry, looked up): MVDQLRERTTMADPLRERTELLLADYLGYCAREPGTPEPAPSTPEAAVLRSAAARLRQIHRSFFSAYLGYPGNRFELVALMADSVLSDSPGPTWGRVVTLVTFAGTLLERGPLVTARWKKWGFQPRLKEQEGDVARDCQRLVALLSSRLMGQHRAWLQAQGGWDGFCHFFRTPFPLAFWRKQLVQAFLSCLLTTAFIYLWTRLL
row,Structure (SMILES),displacement
1,O=C(NCC1CCCO1)c1ccc(F)c2ccccc12 (stereo not drawn),-13.5%
2,Cc1ccccc1/C=C1/SC(=Nc2ccc(F)cc2)NC1=O,7.8%
3,Cc1ccc(-c2nc3cc(Cl)ccc3o2)cc1NC(=O)c1ccc2c(c1)OCCO2,102%
4,O=C(N/N=C/c1ccc(O)cc1)c1cc(C2CC2)[nH]n1,-10.1%
5,COc1ccc(Cl)cc1NS(=O)(=O)c1cccc([N+](=O)[O-])c1,72.8%
6,Cc1cc([N+](=O)[O-])nn1C(=O)c1nn(C)cc1Br,0.4%
7,Cn1c(CNc2ccccc2O)nc2ccccc21,0.7%
8,Cc1cccc(N2C(=O)c3cccc4c(N5CCCCC5)ccc(c34)C2=O)c1,15.5%
9,COc1ccc(OC)c(N(CC(=O)N/N=C/c2ccc(OC3CSC3)cc2)S(=O)(=O)c2ccccc2)c1,7.5%
10,CCOC(=O)c1cnn(-c2ccccc2)c1NC(=O)c1ccccc1,2.4%
11,COc1cc2ccccc2cc1C(=O)Nc1cccc(-c2nc3cc(C)cc(C)c3o2)c1C,26.5%
12,Cc1ccc(N2C(=O)NC(=O)/C(=C\c3ccc(-c4cccc([N+](=O)[O-])c4)o3)C2=O)cc1,-5.9%
13,COc1cc(/C=C2\SC(=S)N(NC(=O)c3ccccc3Br)C2=O)ccc1O,-21.3%
14,O=C(COc1ccc(I)cc1)N/N=C/c1ccc(-c2ccc([N+](=O)[O-])cc2)o1,59%
15,CCn1c(O)c(/C=N/N=C2CCCC2)c2ccc(C3=NNC(=O)CC3)cc21,45.9%
16,O=C(Cc1ccc(Br)cc1)N1CCN(c2ccccc2)CC1,9.8%
17,O=C1c2ccccc2C(=O)C1(Nc1ccc(F)cc1)c1ccccc1,17.4%
18,O=C1/C(=C/c2ccc(Cl)c(Cl)c2)SC(=S)N1Cc1ccco1,14.2%
19,N#C/C(=C\c1cn(CC(=O)Nc2ccccc2)c2ccccc12)C(=O)Nc1ccc(F)cc1,-30.3%
20,C=C(NC(C)=O)C(=O)c1ccc([N+](=O)[O-])cc1,18.9%
21,COCCCNc1ccc2c3c(nc(=O)n2C)-c2ccccc2C(=O)c13,139%
22,CN1CCN(CC(=O)N2CCn3c4c(c5cc(C6CCCCC6)ccc53)CCCC42)CC1 (stereo not drawn),60.9%
23,Cc1ccc(C(=O)NC(NC(=S)Nc2cccc3ccccc23)C(Cl)(Cl)Cl)cc1 (stereo not drawn),54.9%
24,CCC(=O)/C(C)=C(\NC(=O)c1ccccc1)c1ccccc1,-4.8%
25,CCOC(=O)c1c(-c2ccccc2)oc2cc(Br)c(OC(=O)c3ccco3)cc12,8.8%
26,CCC(C(=O)Nc1cc(C(=O)OC)ccc1C(=O)OC)c1ccccc1 (stereo not drawn),5%
27,CCCOc1c(I)cc(I)cc1/C=C(/C#N)c1nc2ccc(C)cc2[nH]1,-4.9%

row,Structure (SMILES),displacement
1,Cc1cc(C)c2oc(-c3ccc(C)c(NC(=O)c4ccc(Br)o4)c3)nc2c1,-3.8%
2,CCOC(=O)c1c(NC(=O)c2ccc(Cl)cc2Cl)sc(C(=O)Nc2ccccc2C)c1C,1.3%
3,C=C(C)C1CC=C(C)/C(=N/NC(=O)c2cccc(C)c2)C1 (stereo not drawn),14.9%
4,CCOC(=O)C1C(=O)NCC2CCCC21 (stereo not drawn),4.6%
5,COc1ccc(/C(O)=C/c2nc3ccccc3[nH]c2=O)cc1,6.8%
6,COc1ccc(-c2csc(/C(C#N)=C/c3ccc(C)o3)n2)cc1OC,-31.7%
7,COC(=O)C(NS(=O)(=O)c1ccccc1)C(C)C (stereo not drawn),-12%
8,Cc1cc(C=C2C(=O)c3ccccc3C2=O)c(C)n1-c1ccc(Cl)cc1,100%
9,CCOC(=O)C(=CNc1ccccc1C(C)C)C(=O)OCC,-7.2%
10,CC(=O)Nc1cc(-c2nc3ccccc3s2)ccc1Cl,11.6%
11,O=C(COc1ccc(Cl)cc1Br)Nc1ccc2c(c1)OCCO2,1.8%
12,COc1ccc(C=C2C(=O)N(C)C(=O)N(C)C2=O)cc1O,-7.9%
13,O=C1S/C(=C\c2ccc(Br)o2)C(=O)N1c1ccc(Cl)cc1,88.9%
14,O=C/C(=C\Nc1ccc(S(=O)(=O)CCO)cc1)c1nc2cc(Cl)ccc2o1,88.3%
15,Cc1cc(NC(=O)c2cc(-c3ccccc3)nc3ccccc23)no1,3.8%
16,Cc1ccc(S(=O)(=O)/N=C(/NC(=S)N2CCOCC2)c2ccccc2)cc1,-5.4%
17,O=C(Nc1ccc2nc3c4ccccc4c4ccccc4c3nc2c1)N1CCOCC1,77.1%
18,CCOc1c(Br)cc(/C=C2/C(=O)N(c3ccccc3)N=C2C)cc1OC,-0.6%
19,O=C1N=C(N2CCOCC2)S/C1=C/c1ccc(Cl)cc1,-0.1%
20,CCCc1[nH]n(-c2nc3ccccc3s2)c(=O)c1C=NCCc1ccccc1,-1%
21,c1ccc(-c2nc(N3CCOCC3)nc3ccccc23)cc1,-1.9%
22,CC(=O)N1N=C2CC(C)(C)OCC2C1c1ccccc1 (stereo not drawn),12%
23,CCN1CCc2c(sc(NC(=O)Nc3ccc(Cl)cc3)c2C(N)=O)C1,21.3%
24,COc1ccccc1/C=C1/SC(=O)N(CNc2cccc(Cl)c2)C1=O,9.1%
25,COc1ccc(/C=C2\C=C(c3ccc(Cl)cc3)OC2=O)cc1C,0.9%
26,COC(=O)C1=C(C)N(c2ccccc2)C(=O)/C1=C\c1ccc(C(=O)OC)cc1,130%
